Records with an inconclusive call do not appear. Active and inactive are the calls of the source. Unless noted, calls come from the whole dose curve; as a rule, active = well fitted curve in the direction sought with a large enough effect in the repeat runs; inconclusive = weak or mixed curves; inactive = no such curve, though single readings can be large; an effect the other way counts as inactive or inconclusive.
Assays:
[1] = qHTS assay for small molecule agonists of the p53 signaling pathway (AID 651631; calls by dose curve; note: nearly all actives have a fitted effect of over 15% in size)
Outline: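 Testing took place in human colorectal HCT-116 cells with stable p53RE-driven beta-lactamase. After 16 h of compound exposure at 37 °C, a FRET substrate was added and fluorescence recorded 2 h later.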

[2] = qHTS assay for small molecules that induce genotoxicity in human embryonic kidney cells expressing luciferase-tagged ATAD5 (AID 651632); note: nearly all actives have a fitted effect of over 15% in size
Outline: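 Concentration-response screen for ATAD5 upregulation in HEK293T luciferase reporter cells; 16 hr treatment at 37C, then luminescence after 30 min with Amplite at room temperature.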

[3] = qHTS assay for small molecule agonists of the p53 signaling pathway - cell viability (AID 651633; calls by dose curve; note: series mostly up to about 83 µM; nearly all actives have a fitted effect of over 30% in size)
Outline: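 p53RE-bla cells, seeded at 4,000 per well and rested 5 h at 37 C/5% CO2, received compounds in DMSO for 16 h at 37 C. CellTiter-Glo was then added, and luminescence was read after 30 min at room temperature to gauge cytotoxicity.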

[4] = qHTS assay for small molecules that induce genotoxicity in human embryonic kidney cells expressing luciferase-tagged ATAD5 - cell viability (AID 651634; calls by dose curve; note: nearly all actives have a fitted effect of over 25% in size)
Outline: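 15.5 hr compound or vehicle exposure of HEK293T cells expressing luciferase-tagged ATAD5 at 37C; live-cell protease activity is read by fluorescence after 30 min of CellTiter-Fluor.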

[5] = qHTS assay for small molecule disruptors of the mitochondrial membrane potential - cell viability (AID 720634; calls by dose curve;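 note: human HepG2 liver cancer cells; series mostly up to about 83 µM; nearly all actives have a fitted effect of over 20% in size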)
Outline: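 In this qHTS format, HepG2 cells plated overnight were pinned with compound, incubated 1 hr, and assayed for ATP luminescence with CellTiter-Glo after m-MPI dye addition.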

[6] = qHTS assay to test for compound auto fluorescence at 590 nm (red) in HepG2 cells (AID 720674)
Outline: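 Compound auto-fluorescence is scored relative to Rose Bengal sodium, measured at 540/590 nm in live HepG2 cultures after 1 hr compound contact (37 C, 5% CO2).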

[7] = qHTS assay to test for compound auto fluorescence at 535 nm (green) in HepG2 cells (AID 720675)
[8] = qHTS assay to test for compound auto fluorescence at 460 nm (blue) in HEK293 cells (AID 720678)
Outline: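 Measured: blue fluorescence (Ex 405/Em 460 nm) of compound-treated HEK293 cells, incubated overnight at 37C with 5% CO2 and scaled to triamterene equivalents.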

[9] = qHTS assay to test for compound auto fluorescence at 590 nm (red) in HEK293 cells (AID 720679)
Outline: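 Using HEK293 cells at 2,000 per well, the screen added 23 nL of each compound after cell attachment and incubated overnight (37C, 5% CO2). The plate reader then captured red-label fluorescence, Ex/Em 540/590nm.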

[10] = qHTS assay to test for compound auto fluorescence at 535 nm (green) in HEK293 cells (AID 720680)
[11] = qHTS assay to test for compound auto fluorescence at 460 nm (blue) in HEK293 cell free culture (AID 720681)
Outline: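 Test compounds were pinned into cell-free culture medium (DMEM with 10% FBS) and fluorescence was read directly at Ex/Em 405/460 nm. Signals were expressed as fluorescence equivalents of triamterene, with DMSO vehicle as control.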

[12] = qHTS assay to test for compound auto fluorescence at 535 nm (green) in HEK293 cell free culture (AID 720682)
Outline: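 DMEM + 10% FBS, cell-free; cpd or DMSO pinned in; Ex485/Em535 read; output as fluorescein-equivalent signal.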

[13] = qHTS assay to test for compound auto fluorescence at 590 nm (red) in HEK293 cell free culture (AID 720683)
Outline: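 Tox21 10K library compounds were pinned into cell-free DMEM with 10% FBS and fluorescence was read at excitation 540 nm. Activity is expressed as Rose Bengal sodium equivalency.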

[14] = qHTS assay to test for compound auto fluorescence at 590 nm (red) in HepG2 cell free culture (AID 720684)
Outline: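 Ex 540 / Em 590 nm read of compound in cell-free MEM (10% FBS). Rose Bengal sodium reference.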

[15] = qHTS assay to test for compound auto fluorescence at 460 nm (blue) in HepG2 cell free culture (AID 720685)
Outline: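 Cell-free plates of MEM plus 10% FBS received 23 nL compound or DMSO vehicle; blue-channel (405/460 nm) intensity scored against triamterene as reference fluorophore.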

[16] = qHTS assay to test for compound auto fluorescence at 535 nm (green) in HepG2 cell free culture (AID 720686)
[17] = qHTS assay to test for compound auto fluorescence at 460 nm (blue) in HepG2 cells (AID 720687)
Outline: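 Cells (2,000/well in MEM with 10% FBS) attached overnight at 37 C, then were exposed to compound or DMSO for 1 hr at 37 C, 5% CO2. Fluorescence read at Ex/Em 405/460 nm, expressed as triamterene-equivalent signal.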

[18] = qHTS assay for small molecule disruptors of the mitochondrial membrane potential (AID 720635)
Outline: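 HepG2 cells (2,000/well) attached overnight at 37C, then took compound for 1 hr at 37C, 5% CO2. Mito-MPS dye was added for 30 min; fluorescence was read at 490/535 nm (monomers) and 540/590 nm (aggregates).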

[19] = target: Glucocorticoid receptor (Homo sapiens) (UniProt P04150); test: qHTS assay to identify small molecule agonists of the glucocorticoid receptor (GR) signaling pathway (AID 720691; active = well fitted activation curve with a large enough effect in the signal ratio in the repeat runs, not every such curve was filed as active; the % refers to the signal ratio)
Outline: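 Measures GR pathway activation through a GRE-beta-lactamase reporter stably integrated in HeLa cells, with 18 h compound treatment at 37 C and fluorescence detection using a FRET substrate.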

[20] = target: Glucocorticoid receptor (Homo sapiens) (UniProt P04150); test: qHTS assay to identify small molecule antagonists of the glucocorticoid receptor (GR) signaling pathway (AID 720692; active = well fitted inhibition curve with a large enough effect in the signal ratio in the repeat runs, not every such curve was filed as active; the % refers to the signal ratio)
Outline: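 Tox21 10K library screened in concentration-response for blockade of dexamethasone (5 nM final)-induced GRE-bla reporter activity in HeLa cells; 18 h treatment, fluorescence read.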

Measured: Potency

Chain of Glucocorticoid receptor (Homo sapiens) (P04150 whole entry, looked up): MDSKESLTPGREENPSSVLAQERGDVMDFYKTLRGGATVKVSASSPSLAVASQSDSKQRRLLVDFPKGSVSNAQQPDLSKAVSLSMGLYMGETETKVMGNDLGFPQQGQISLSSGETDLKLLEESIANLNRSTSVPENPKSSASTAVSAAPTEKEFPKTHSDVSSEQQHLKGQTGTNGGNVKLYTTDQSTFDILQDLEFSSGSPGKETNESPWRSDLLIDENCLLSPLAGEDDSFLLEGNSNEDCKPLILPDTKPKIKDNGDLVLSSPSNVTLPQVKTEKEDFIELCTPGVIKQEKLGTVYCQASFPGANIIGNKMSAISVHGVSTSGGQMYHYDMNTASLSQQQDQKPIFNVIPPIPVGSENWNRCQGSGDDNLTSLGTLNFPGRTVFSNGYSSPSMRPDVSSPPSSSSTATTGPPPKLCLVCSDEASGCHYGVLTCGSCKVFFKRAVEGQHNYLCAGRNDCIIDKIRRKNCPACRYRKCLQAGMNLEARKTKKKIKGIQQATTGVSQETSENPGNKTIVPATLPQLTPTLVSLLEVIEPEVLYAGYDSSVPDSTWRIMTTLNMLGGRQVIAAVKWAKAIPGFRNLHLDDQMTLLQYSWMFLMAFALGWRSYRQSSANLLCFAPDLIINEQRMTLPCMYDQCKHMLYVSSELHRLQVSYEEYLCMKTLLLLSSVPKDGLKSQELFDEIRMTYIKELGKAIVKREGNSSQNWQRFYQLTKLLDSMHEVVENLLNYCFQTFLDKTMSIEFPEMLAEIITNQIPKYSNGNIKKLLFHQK

CCN1CCN(C(=O)N[C@@H](C(=O)N[C@@H]2C(=O)N3C(C(=O)O)=C(CSc4nnnn4C)CS[C@H]23)c2ccc(O)cc2)C(=O)C1=O
not listed: [18] | [19] | [20]
inactive: all other assays above

CC/C=C\CCOC(=O)c1ccccc1
not listed: [6] | [10] | [11] | [20]
inactive: all other assays above

CN(C)c1cc(NC(=O)CNC(C)(C)C)c(O)c2c1C[C@H]1C[C@H]3[C@H](N(C)C)C(=O)C(C(N)=O)=C(O)[C@@]3(O)C(=O)C1=C2O
not listed: [17] | [18] | [19] | [20]
inactive: all other assays above

COC(=O)c1c(C)cc(O)c(C)c1O
not listed: [18] | [19] | [20]
inactive: all other assays above

CC12CCCC=C1C(=O)OC2=O (configuration not stated)
not listed: [18] | [19] | [20]
inactive: all other assays above

CCCCN(CCCC)CCCCCCN(CCCC)CCCC
not listed: [17] | [18] | [19] | [20]
inactive: all other assays above

CC(C)=CCC/C(C)=C\C#N
not listed: [11] | [18] | [20]
inactive: all other assays above

CC(C)(C)OC=O
not listed: [16] | [18] | [19]
inactive: all other assays above

CCCCOCCCC
not listed: [11] | [18]
inactive: all other assays above

CC(C)(O)CCCC1=CCC(C=O)CC1 (configuration not stated)
not listed: [11] | [18]
inactive: all other assays above

CCCOc1ccc(C(=O)OCCN(CC)CC)cc1N
not listed: [6] | [10] | [19]
inactive: all other assays above

O=C1Nc2ccccc2C1=O
not listed: [11] | [18]
inactive: all other assays above

C[C@@H](CN1CC(=O)NC(=O)C1)N1CC(=O)NC(=O)C1
not listed: [11] | [18] | [19] | [20]
inactive: all other assays above

CC(O)CCCCn1c(=O)c2c(ncn2C)n(C)c1=O (configuration not stated)
not listed: [5] | [17] | [19] | [20]
inactive: all other assays above

O=c1[nH]c(=O)c2cn[nH]c2[nH]1
not listed: [6] | [10] | [17] | [18]
inactive: all other assays above
